# Test results: the supplement of paper PMC6555819
# Tested on: VDR:RXRa (NR concentration 270 nM, RXRa partner concentration 90 nM)
# Assay: PBM binding z-score (relative to random genomic background probes); higher = stronger binding; sequences stand for … in GC…GCGATTGACAGCGTAGAATGAAGG
# Experimental: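 Protein-binding microarray (Agilent 4x180K custom design, double-stranded 60-nt probes: 5' GC cap, 34-nt variable region, 24-nt constant primer region; full probe sequence given). Purified or IVT nuclear receptor:RXRα heterodimers (3:1 NR:RXRα, mostly 270:90 nM) or homodimers were incubated for 1 h in PBS with 2% milk and no ligand, then detected with Alexa488 antibodies. Fluorescence from o1-orientation probes (~5 replicates averaged) was converted to z-scores against 500 random hg19 background probes. Variable regions are seed direct-repeat (DR0–DR5) sites, all their single-nucleotide variants and half-site ablations.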
row,Sequence,PBM binding z-score
1,TAACCAAGGTGAAGGTCGTTGATCCCTCTGTAGA,1.31
2,GCGACTGCGGCAAAGCAGGTTACCATAAGGTTGG,-0.392
3,ACTATTAGTTGAGACGAGGGCAACCCATAGGTTG,0.697
4,ATCTCTTGGTAAAGATAGTTCAGTGAATGCAAAT,0.811
5,CGAACTAGGTCATTGACAGGACAGTGAGTAGTAA,2.18
6,CAAACTAGGTCACCGGAACGTCAAAGTCCGCATG,2.48
7,TCATATAGGTAATACAGGTGAAAGACGGCATCTA,1.02
8,CTCGAAAGGTCGTGCTCAGGTCAGTATACCAAAC,5.19
9,TGAATTAGGTTATAAGATCAGGGAACGTTGCAAA,-0.0623
10,GCGACTGGGGCACCAGCAGGTTACCATAACTTAA,-0.157
11,AATACAGGGTCACTAGGCCAGAGTCGGTACGAAT,4.03
12,CCTAGTTGGTCAGGAGCTCACACACCGGATATGA,0.0372
13,TCTCCTAGGTCAACGATGGTCAGCTAATCTGCTA,2.39
14,CAAACTAGGTCACGAAAAGTCAAAGTCGAATGAC,2.71
15,TCTATTAGTTGAGGGGCAACCGACGAGTCCGTTT,0.965
16,AGTCAAAGTTCACAAGGTAACGTAAGATTCAGCT,4.25
17,CCTTACGGGTCACTGACAAGTTATAGCATTTGGA,3.07
18,GCTGCTAGGTCAACTGTTGGTCAGCTAAAGCTCG,1.39
19,TCTTGTAGATCAGCAGGTTAAGAAAGCTGGCCAA,0.357
20,ACTTACGGGTCAACGAGATTATAGCACGCGTATA,5

row,Sequence,PBM binding z-score
1,TCATATAGGTAAACAGCTGAAAGTCCGTAAGTTA,1.06
2,ATCTCTAGGTAGAGATAGTTCAGTGAATGCAAAT,0.159
3,AGACTGAGGTTATACGTAGATCAGGGAAGAAAGT,1.42
4,ATATGTAGGTTACAGCCGGGTCATTCAGGCTATG,4.1
5,CCTTACTGGTCACGAGGTTATAGCACGACGAGCG,1.86
6,CGTCCAAGGTCATAGTAGGTCAGTGAAGACAGAT,5.64
7,ATCTCTAGGTAAAGATCGTTCAGTGAATGCAAAT,0.221
8,GCTGCTAGGTCAGGTTGGTCAGCTTACGGGTACG,0.539
9,ATCTCTAGGTAGCAAGTTCAGTGAAAGAGAGGAC,1.35
10,GCATATAGGTAATACAACGTGAAAGTCCGATTGT,-0.316
11,CGAACTAGGTCATCCAGCACAGTGAATACATTGA,2.34
12,TTGCCTAGGTCATGGGCCAGTATACCACGCGAAC,2.21
13,TCATATAAGTAAAGGTGAAAGTCGAACGATATGA,0.925
14,ATCTCTAGGTAAAAGTTCAGTGCATCCCGAGGAT,1.69
15,ATATGTAGGTTAGCTGGGGTCATTCATACTAGGC,6.21
16,TTACCAAGGTGCGCTGAGGTCGTTGATCCAACTC,4.07
17,GCATATAGGTAACACAAGGTGAAAGTCCGATTGT,0.418
18,ATTTCTAGGTAAGACTCAGTTCAGTGAAGAACGC,1.6
19,TCTAGTTGGTCAAAGGTTACACACTCGAAATGCG,3.11
20,TAGCCTAGGTCAGATCGGGCCAATATACGCTATA,1.01
